Assay results from PubChem BioAssay AID1159580 (chemical genetic matrix, 2015).
The campaign covered roughly 5,500 compounds. About 2,000 (36%) were called active. Roughly 18% stayed inconclusive and do not appear here. The list shows a part of the results. Unmarked numbers belong to inactive results. Rule as the data show it: active = normalized growth mostly below about 0.91 (no sharp cut-off); inconclusive = no clear call, values can overlap the other calls; inactive = mostly above about 0.92.

Assay: chemical genetic growth profiling, strain panel (AID 1159580);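 also: tested at 20 µM; growth read once vehicle control cultures reached saturation at 30 °C; 1 = growth at the plate median or of vehicle wells; lower values mean less growth of the strain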
Conditions: S. cerevisiae deletion strains, growth OD
[1] = locus YHR030C, strain SLT2, hits give low values
[2] = locus YHR079C, strain IRE1, hits give low values
[3] = locus YJL095W, strain BCK1, hits give low values
[4] = locus YJR066W, strain TOR1, hits give low values
[5] = locus YLR113W, strain HOG1, hits give low values
[6] = locus YNL183C, strain NPR1, hits give low values
[7] = locus YOR231W, strain MKK1, hits give low values
[8] = locus YPL256C, strain CLN2, hits give low values

## CSc1ccc(C(=O)c2[nH]c(=O)[nH]c2C)cc1
Locus YAL013W, strain DEP1, hits give low values
  normalized growth: 0.943
Locus YAL040C, strain CLN3, hits give low values
  normalized growth: 1.06
Locus YCL061C, strain MRC1 (second series), hits give low values
  normalized growth: 0.991
Locus YDR363W, strain ESC2, hits give low values
  normalized growth: 0.934
Locus YER002W, strain NOP16, hits give low values
  normalized growth: 0.978
Locus YGR078C, strain PAC10, hits give low values
  normalized growth: 1
Locus YMR307W, strain GAS1, hits give low values
  normalized growth: 1.01
Locus YNL128W, strain TEP1, hits give low values
  normalized growth: 0.981
Locus YNL175C, strain NOP13, hits give low values
  normalized growth: 0.985
Locus YNL197C, strain WHI3, hits give low values
  normalized growth: 0.994
Locus YNL224C, strain SQS1, hits give low values
  normalized growth: 0.994
Locus YOR083W, strain WHI5 (second series), hits give low values
  normalized growth: 0.96

## CC[C@@H]1OC(=O)C[C@@H](O)[C@H](C)[C@@H](O[C@@H]2O[C@H](C)[C@@H](O)[C@H](N(C)C)[C@H]2O)[C@@H](CCN2C[C@H](C)C[C@H](C)C2)C[C@@H](C)C(=O)/C=C/C(C)=C\[C@@H]1CO[C@@H]1O[C@H](C)[C@@H](O)[C@@H](OC)[C@H]1OC
Locus YAL021C, strain ccr4, hits give low values
  normalized growth: 1
Locus YAL026C, strain drs2, hits give low values
  normalized growth: 0.994
Locus YAL030W, strain snc1, hits give low values
  normalized growth: 0.996
Locus YBL061C, strain skt5, hits give low values
  normalized growth: 0.99
Locus YBR009C, strain hhf1, hits give low values
  normalized growth: 1
Locus YBR023C, strain chs3, hits give low values
  normalized growth: 0.997
Locus YBR171W, strain sec66, hits give low values
  normalized growth: 1.01
Locus YBR231C, strain swc5, hits give low values
  normalized growth: 0.986
Locus YBR279W, strain paf1, hits give low values
  normalized growth: 0.982
Locus YCL011C, strain gbp2, hits give low values
  normalized growth: 0.971
Locus YCL016C, strain dcc1, hits give low values
  normalized growth: 0.967
Locus YCL069W, strain vba3, hits give low values
  normalized growth: 1.02
Locus YCR088W, strain abp1, hits give low values
  normalized growth: 1.01
Locus YDL005C, strain med2, hits give low values
  normalized growth: 0.994
Locus YDL040C, strain nat1, hits give low values
  normalized growth: 0.996
Locus YDR001C, strain nth1, hits give low values
  normalized growth: 1.01
Locus YDR069C, strain doa4, hits give low values
  normalized growth: 0.992
Locus YDR137W, strain rgp1, hits give low values
  normalized growth: 1
Locus YDR159W, strain sac3, hits give low values
  normalized growth: 0.931
Locus YDR195W, strain ref2
  normalized growth: 0.972
Locus YDR297W, strain sur2, hits give low values
  normalized growth: 1.01
Locus YDR334W, strain swr1, hits give low values
  normalized growth: 0.995
Locus YDR335W, strain msn5, hits give low values
  normalized growth: 1.01
Locus YDR392W, strain spt3, hits give low values
  normalized growth: 0.887
Locus YEL003W, strain gim4, hits give low values
  normalized growth: 1.01
Locus YEL037C, strain rad23, hits give low values
  normalized growth: 1.01
Locus YEL061C, strain CIN8 (second series), hits give low values
  normalized growth: 1.01
Locus YER015W, strain faa2, hits give low values
  normalized growth: 1
Locus YER016W, strain bim1, hits give low values
  normalized growth: 0.993
Locus YER111C, strain swi4, hits give low values
  normalized growth: 1
Locus YER155C, strain BEM2 (second series), hits give low values
  normalized growth: 1
Locus YFR010W, strain ubp6, hits give low values
  normalized growth: 1
Locus YGL167C, strain pmr1, hits give low values
  normalized growth: 1
Locus YGL173C, strain kem1, hits give low values
  normalized growth: 0.981
Locus YGL227W, strain vid30, hits give low values
  normalized growth: 0.987
Locus YGL240W, strain doc1, hits give low values
  normalized growth: 0.975
Locus YGL253W, strain hxk2, hits give low values
  normalized growth: 1.01
Locus YHR013C, strain ard1, hits give low values
  normalized growth: 0.955
Locus YHR027C, strain rpn1, hits give low values
  normalized growth: 1
[1]
  normalized growth: 0.978
[2]
  normalized growth: 0.971
Locus YHR142W, strain chs7, hits give low values
  normalized growth: 0.983
Locus YJL092W, strain hpr5, hits give low values
  normalized growth: 1.01
Locus YJL095W, strain BCK1 (second series), hits give low values
  normalized growth: 0.996
[3]
  normalized growth: 0.974
Locus YJL115W, strain asf1, hits give low values
  normalized growth: 1.01
Locus YJL129C, strain trk1, hits give low values
  normalized growth: 1
Locus YJL154C, strain vps35, hits give low values
  normalized growth: 1.02
Locus YJL164C, strain tpk1, hits give low values
  normalized growth: 1.03
Locus YJL166W, strain qcr8, hits give low values
  normalized growth: 1.02
[4]
  normalized growth: 0.939
Locus YKL160W, strain elf1, hits give low values
  normalized growth: 0.974
Locus YKR026C, strain gcn3, hits give low values
  normalized growth: 0.997
Locus YKR091W, strain srl3, hits give low values
  normalized growth: 1
Locus YLL001W, strain dnm1, hits give low values
  normalized growth: 1
Locus YLL026W, hits give low values
  normalized growth: 0.993
Locus YLL041C, strain sdh2, hits give low values
  normalized growth: 1.01
Locus YLR027C, strain aat2, hits give low values
  normalized growth: 0.994
[5]
  normalized growth: 1
Locus YLR221C, strain rsa3, hits give low values
  normalized growth: 0.99
Locus YLR258W, strain gsy2, hits give low values
  normalized growth: 0.992
Locus YLR262C, strain YPT6 (second series), hits give low values
  normalized growth: 1.03
Locus YLR320W, strain mms22, hits give low values
  normalized growth: 0.981
Locus YLR342W, strain FKS1, hits give low values
  normalized growth: 0.984
Locus YLR357W, strain rsc2, hits give low values
  normalized growth: 0.987
Locus YLR370C, strain arc18, hits give low values
  normalized growth: 0.99
Locus YLR384C, strain iki3, hits give low values
  normalized growth: 0.981
Locus YML120C, strain ndi1, hits give low values
  normalized growth: 1.01
Locus YMR058W, strain fet3, hits give low values
  normalized growth: 1
Locus YMR125W, strain sto1, hits give low values
  normalized growth: 0.996
Locus YMR129W, hits give low values
  normalized growth: 1
Locus YMR205C, strain PFK2, hits give low values
  normalized growth: 1.01
Locus YMR231W, strain pep5, hits give low values
  normalized growth: 1
Locus YNL071W, strain lat1, hits give low values
  normalized growth: 1.02
[6]
  normalized growth: 0.955
Locus YNL209W, strain ssb2, hits give low values
  normalized growth: 1
Locus YNL248C, strain rpa49, hits give low values
  normalized growth: 1
Locus YNL322C, strain KRE1 (second series), hits give low values
  normalized growth: 0.997
Locus YNR049C, strain mso1, hits give low values
  normalized growth: 1
Locus YOR001W, strain rrp6, hits give low values
  normalized growth: 0.994
Locus YOR070C, strain gyp1, hits give low values
  normalized growth: 0.999
Locus YOR080W, strain dia2, hits give low values
  normalized growth: 1.01
Locus YOR083W, strain WHI5, hits give low values
  normalized growth: 0.943
Locus YOR106W, strain vam3, hits give low values
  normalized growth: 1.01
[7]
  normalized growth: 0.976
Locus YOR265W, strain rbl2, hits give low values
  normalized growth: 1
Locus YOR270C, strain vph1, hits give low values
  normalized growth: 0.976
Locus YOR290C, strain snf2, hits give low values
  normalized growth: 0.978
Locus YPL051W, strain arl3, hits give low values
  normalized growth: 0.998
Locus YPL078C, strain atp4, hits give low values
  normalized growth: 0.991
Locus YPL106C, strain sse1, hits give low values
  normalized growth: 0.963
Locus YPL240C, strain hsp82, hits give low values
  normalized growth: 1
[8]
  normalized growth: 0.952

## O=S(=O)(NCc1cc(Cl)cc(Cl)c1)c1cc(C(F)(F)F)cc(C(F)(F)F)c1
Locus YAR019C, strain CDC15, hits give low values
  normalized growth: 1
Locus YBL105C, strain PKC1, hits give low values
  normalized growth: 0.994
Locus YBR135W, strain CKS1, hits give low values
  normalized growth: 0.998
Locus YBR136W, strain MEC1, hits give low values
  normalized growth: 0.998
Locus YBR160W, strain CDC28, hits give low values
  normalized growth: 0.998
Locus YDL017W, strain CDC7, hits give low values
  normalized growth: 0.998
Locus YDL028C, strain MPS1, hits give low values
  normalized growth: 0.994
Locus YDL101C, strain DUN1, hits give low values
  normalized growth: 0.994
Locus YDL108W, strain KIN28, hits give low values
  normalized growth: 0.997
Locus YDL132W, strain cdc53, hits give low values
  normalized growth: 0.987
Locus YDL214C, strain PRR2, hits give low values
  normalized growth: 0.935
Locus YDR052C, strain DBF4, hits give low values
  normalized growth: 0.996
Locus YDR054C, strain cdc34, hits give low values
  normalized growth: 0.985
Locus YDR226W, strain ADK1, hits give low values
  normalized growth: 0.992
Locus YDR477W, strain SNF1, hits give low values
  normalized growth: 0.912
Locus YER123W, strain YCK3, hits give low values
  normalized growth: 0.907
Locus YER133W, strain GLC7, hits give low values
  normalized growth: 0.928
Locus YFL009W, strain cdc4, hits give low values
  normalized growth: 0.992
Locus YFL029C, strain CAK1, hits give low values
  normalized growth: 1
Locus YFR003C, strain YPI1, hits give low values
  normalized growth: 0.996
Locus YFR019W, strain FAB1, hits give low values
  normalized growth: 0.902
Locus YFR028C, strain CDC14, hits give low values
  normalized growth: 0.997
Locus YGR040W, strain KSS1, hits give low values
  normalized growth: 0.894
Locus YGR052W, strain FMP48, hits give low values
  normalized growth: 0.878
Locus YGR092W, strain DBF2, hits give low values
  normalized growth: 0.881
[1]
  normalized growth: 0.621 (active)
[2]
  normalized growth: 0.835
Locus YHR082C, strain KSP1, hits give low values
  normalized growth: 0.896
Locus YHR205W, strain SCH9, hits give low values
  normalized growth: 0.908
Locus YIL147C, strain SLN1, hits give low values
  normalized growth: 0.996
[3]
  normalized growth: 0.875
Locus YJL128C, strain PBS2, hits give low values
  normalized growth: 0.923
Locus YJL157C, strain FAR1, hits give low values
  normalized growth: 0.926
Locus YJR016C, strain ILV3, hits give low values
  normalized growth: 0.995
Locus YJR066W, strain TOR1 (second series), hits give low values
  normalized growth: 0.947
[4]
  normalized growth: 0.955
Locus YKL048C, strain ELM1, hits give low values
  normalized growth: 0.954
Locus YKL067W, strain YNK1, hits give low values
  normalized growth: 0.961
Locus YKL101W, strain HSL1, hits give low values
  normalized growth: 0.907
Locus YKL193C, strain SDS22, hits give low values
  normalized growth: 0.998
Locus YKL203C, strain TOR2, hits give low values
  normalized growth: 0.982
[5]
  normalized growth: 0.803 (active)
Locus YLR133W, strain CKI1, hits give low values
  normalized growth: 0.918
Locus YLR403W, strain SFP1, hits give low values
  normalized growth: 0.939
Locus YML070W, strain DAK1, hits give low values
  normalized growth: 0.915
Locus YMR001C, strain CDC5, hits give low values
  normalized growth: 0.996
Locus YMR205C, strain PFK2 (second series), hits give low values
  normalized growth: 0.954
Locus YMR277W, strain FCP1, hits give low values
  normalized growth: 0.996
Locus YNL006W, strain LST8, hits give low values
  normalized growth: 0.991
Locus YNL020C, strain ARK1, hits give low values
  normalized growth: 0.899
Locus YNL161W, strain CBK1, hits give low values
  normalized growth: 0.999
[6]
  normalized growth: 1.01
Locus YNL207W, strain RIO2, hits give low values
  normalized growth: 1
Locus YNL222W, strain SSU72, hits give low values
  normalized growth: 0.996
Locus YNL307C, strain MCK1 (second series), hits give low values
  normalized growth: 0.765
Locus YOL078W, strain AVO1, hits give low values
  normalized growth: 0.997
Locus YOL136C, strain PFK27, hits give low values
  normalized growth: 0.895
Locus YOR061W, strain CKA2, hits give low values
  normalized growth: 0.935
Locus YOR119C, strain RIO1, hits give low values
  normalized growth: 0.982
[7]
  normalized growth: 0.933
Locus YOR329C, strain SCD5, hits give low values
  normalized growth: 0.995
Locus YPL031C, strain PHO85, hits give low values
  normalized growth: 0.897
Locus YPL153C, strain RAD53, hits give low values
  normalized growth: 0.912
Locus YPL204W, strain HRR25, hits give low values
  normalized growth: 0.888
Locus YPL209C, strain IPL1, hits give low values
  normalized growth: 0.997
[8]
  normalized growth: 0.87
Locus YPR025C, strain CCL1, hits give low values
  normalized growth: 0.995
Locus YPR106W, strain ISR1, hits give low values
  normalized growth: 0.997
Locus YPR111W, strain DBF20, hits give low values
  normalized growth: 0.989
Strain NNK1, hits give low values
  normalized growth: 0.988
Strain TSCII, hits give low values
  normalized growth: 0.999
